The sample as a whole holds a higher share of hits than the screen did.
Pf Dd2 inh = qHTS Primary assay for Inhibitors of Plasmodium falciparum Dd2 growth in vitro; P. falciparum Dd2 growth, SYBR Green, 72 h; Potency, µM (titrated, usually from 28.9 µM), most hits filed as inhibitors; 120,000 compounds, 4.3% hits; active means well fitted inhibition curve with a large enough effect; further: nearly all actives have a fitted effect of over 65% in size
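Infected erythrocytes (Dd2, 0.3% parasitemia, 2.5% hematocrit final) are added to compound in RPMI-1640/Albumax II medium, grown 72 h at 37C in low oxygen, then lysed with saponin/Triton-X containing SYBR Green and read by fluorescence.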
A number is an active result; 0 = inactive.

SMILES	Pf Dd2 inh
O=C1c2c(nc(CNCc3cnccn3)n2Cc2ccccc2)NCCN1Cc1cccc(Cl)c1	2.2µM
Cc1ccc(CN2CCCCCCN(C)C(=O)[C@@H]3CCC[C@@H]32)s1	6.3µM
CN1C(=O)c2cccn2CC1CNC(=O)c1n[nH]c2ccccc12 (configuration not stated)	0
O=c1c2c(nc3cc[nH]n13)CN(S(=O)(=O)c1ccc(F)c(Cl)c1)CC2	0
O=C([C@H]1C[C@@H](F)CN1C(=O)c1ccc(C(F)(F)F)cc1)N1CCOCC1	0
COc1ccc2[nH]c3c(c2c1)CCNC31CCN(C(=O)C2CC=CC2)CC1	0
O=[S+]1([O-])NCC2(CCN(Cc3ccc(OC(F)(F)F)cc3)CC2)Nc2ccccc21	0
N#Cc1ccc(C(=O)NC2CCc3n[nH]c(=O)n3CC2)cc1 (configuration not stated)	0
CCC1=NS(=O)(=O)c2cc(NC(C)=O)ccc2N1CC(C)C	0
c1ccc(-c2nnc3ccc(N4CCc5ccccc5C4)nn23)nc1	0
OCC1(Cc2ccccc2C(F)(F)F)CCNCC1	0
COc1cccc(C(=O)N2CCc3nc(-c4ccc(Cl)cc4)nc(-c4ccccc4)c3C2)c1	0
CSCCC(=O)N1CCC2(CCN(Cc3ccccn3)CC2)C(CO)C1 (configuration not stated)	0
CCc1ccccc1NC(=O)Cn1c(N(C)Cc2ccccc2)nc(C)cc1=O	0
CC1CCN(C(=O)c2cc3c(s2)CCC(C(=O)O)C3)CC1 (configuration not stated)	0
CC1=C(C(N)=O)C(c2ccc(F)cc2)n2nc(-c3ccccc3Cl)nc2N1 (configuration not stated)	0
CCN(CC)Cc1cnc2c(C(=O)N(C)CCc3ccccn3)cnn2c1	0
COc1cccc(CN2C(=O)OC3(CCN(C(=O)C4CCC4)CC3)C2(C)c2cccnc2)c1 (configuration not stated)	0
COc1ccc(/C=C/C(=O)Nc2ccc3nc4c(c(Nc5ccc(OC)c(OC)c5)c3c2)CCCC4)cc1	2.2µM
Cc1cccc(Nc2nnc(-c3ccc(C)c(S(=O)(=O)NCC4CCCO4)c3)c3ccccc23)c1 (configuration not stated)	4.5µM
Cc1cc(-c2ccc(C)c(S(=O)(=O)NCC3CCN(Cc4ccccc4F)CC3)c2)on1	0
C[C@H]1[C@@H]2[C@@H](O)C([C@H](C)C(=O)NCc3ccccn3)CC[C@@]2(C)CC[C@@H]1NC(=O)c1ccc(C#N)cc1 (some centres not stated)	8.91µM
CCOc1ccc(S(=O)(=O)c2cn(CC)c3ccc(F)cc3c2=O)cc1	0
O=C1NCCN1C1CCN(Cc2ccccc2)CC1	0
CN(C)CC(=O)N1Cc2ccccc2CC2(CCCCN2C)C1 (configuration not stated)	0
SMILES	Pf Dd2 inh
COc1ccc(Nc2cnc3ccc(-c4cccc(CO)c4)nn23)cc1	0
COCC(=O)NC[C@@H]1C=C(C)[C@H](Cc2nc3ccccc3[nH]2)C[C@H]1C(C)C	0
O=[S+]1([O-])NCC2(CCN(Cc3ccccc3)C2)Nc2ccccc21 (configuration not stated)	0
CCOc1ccc(-c2nnc(SCC(=O)Nc3ccc(C)cc3Cl)o2)cc1	0
Cc1oc(-c2ccc(C(=O)Nc3cccc(C(F)(F)F)c3)cc2)nc1CSc1ccccc1	11µM
COc1ccc2nc(C)cc(Nc3ccc(Cl)c(Cl)c3)c2c1	1µM
COc1ccc(S(=O)(=O)N2CCC3(CC2)CC(CC(=O)N2CCCC2)CCO3)cc1 (configuration not stated)	0
CCOc1ccc(CN2CCc3nc(N4CCN(c5ccccc5OC)CC4)ncc3C2)cc1OC	0
O=C1CCN(C(=O)C2(c3ccccc3)CC2)CCCC(C(=O)NCc2ccccc2)CCN1 (configuration not stated)	0.4µM
COCCN1C(=O)c2ccccc2C(C(=O)Nc2ccc3c(c2)OCO3)C12CCCC2 (configuration not stated)	12.6µM
CCOc1cc(-c2nc(C3CC(=O)N(c4ccc(F)cc4)C3)no2)cc(OCC)c1OCC (configuration not stated)	0
COc1ccc(/C=C/C(=O)Nc2ccc(Cl)c(Cl)c2)cc1	0
CN(C)C[C@@H]1CN(Cc2ccncc2)C[C@H]1NC(=O)c1ccc(F)cc1	0
CC(C)NC(=O)NC1CC2(CCN(C(=O)c3ccccc3)CC2)c2ccccc21 (configuration not stated)	0
O=C(NCc1ccco1)C1COC2(CCN(C(=O)c3ccc(F)cc3)CC2)N1C(=O)c1ccccc1 (configuration not stated)	0
Cc1ccc(CN2COc3ccc4c(-c5ccccc5)cc(=O)oc4c3C2)cc1	0.708µM
COc1ccccc1CNC(=O)C1CCN(Cc2nc(-c3ccc(OC)c(OC)c3)oc2C)CC1	0

Screening data (PubChem)
